Common to all, as to test: yeast three-hybrid, YBZ-1, SC-Leu-His + 0.5 mM 3-AT, 4 days
Conditions in all cases: tags: N-Gal4 AD-HA kept; label: inside an RPR1-promoter hybrid RNA with tandem MS2 sites; ssRNA

The target in one experiment is PUM1 PUF domain R7-SRP (Homo sapiens, UniProt Q14671 828-1176, N1080R;E1083P). In a few lines:
(§1)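 The interaction score is the log change in variant frequency from input to selection. Scores were computed in log2 with a pseudocount of 1 for absent variants, using Illumina sequencing of PCR-amplified repeat regions. The input came from four days on SC-Leu and the selection from four days on SC-Leu-His + 0.5 mM 3-AT. The cells were strain YBZ-1 (LexA–MS2 coat fusion, HIS3 reporter) co-expressing Pumilio-1 PUF domain libraries and matching RNA elements from a centromeric plasmid.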

The next experiment deals with PUM1 PUF domain R5-RHD (Homo sapiens, UniProt Q14671 828-1176, C1007R;R1008H;Q1011D). Summed up: as §1
For another experiment, the target named is PUM1 PUF domain R8-PYA (Homo sapiens, UniProt Q14671 828-1176, N1122P;Q1126A). In a few lines: as §1
The target in the next experiment is PUM1 PUF domain R4-RHS (Homo sapiens, UniProt Q14671 828-1176, N971R;Q975S). Summed up:
as §1

The target in another experiment is PUM1 PUF domain R3-IYG (Homo sapiens, UniProt Q14671 828-1176, C935I;R936Y;Q939G). Summed up: as §1
A further experiment addresses T1, PUM1 PUF domain R6-TFC (Homo sapiens, UniProt Q14671 828-1176, N1043T;Y1044F;Q1047C).
T1 sequence: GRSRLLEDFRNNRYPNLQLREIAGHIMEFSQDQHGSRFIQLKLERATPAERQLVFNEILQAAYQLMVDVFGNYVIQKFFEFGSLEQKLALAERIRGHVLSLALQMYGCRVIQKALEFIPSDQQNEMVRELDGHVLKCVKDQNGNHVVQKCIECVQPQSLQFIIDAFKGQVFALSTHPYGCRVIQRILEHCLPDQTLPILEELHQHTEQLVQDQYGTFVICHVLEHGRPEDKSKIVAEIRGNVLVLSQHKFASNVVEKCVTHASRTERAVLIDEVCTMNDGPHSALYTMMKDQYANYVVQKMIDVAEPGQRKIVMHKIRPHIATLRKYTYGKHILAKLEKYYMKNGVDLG
Summed up:
as §1

A further experiment concerns the target PUM1 PUF domain R1-TIE (Homo sapiens, UniProt Q14671 828-1176, S863T;R864I;Q867E). Summed up: as §1
Another experiment has as its target PUM1 PUF domain R8-FHR (Homo sapiens, UniProt Q14671 828-1176, N1122F;Y1123H;Q1126R). Summed up:
as §1

The values that follow come from publication PMC8384837, “Expanding the binding specificity for RNA recognition by a PUF domain”.

“GGCUAGAACUAGUGGAUCCCCCGGCGCCCGGCGGCUCGAGCCCGGGUAAGUUUAAAUAGUCUGCAUGCCGCCGGGCGCCAUGCCUGCAGGUCGACUCUAGAAAACAUG”: the binding signal with PUM1 PUF domain R7-SRP is 3.52 log2 enrichment (interaction score).

“GGCUAGAACUAGUGGAUCCCCCGGCGCCCGGCGGCUCGAGCCCGGGUAAGUGUGAAUAGUCUGCAUGCCGCCGGGCGCCAUGCCUGCAGGUCGACUCUAGAAAACAUG”: the binding signal with PUM1 PUF domain R5-RHD was 5.63 log2 enrichment (interaction score).

For “GGCUAGAACUAGUGGAUCCCCCGGCGCCCGGCGGCUCGAGCCCGGGUAAGUGUAAAUAGUCUGCAUGCCGCCGGGCGCCAUGCCUGCAGGUCGACUCUAGAAAACAUG”, the values for the binding signal in the experiment with PUM1 PUF domain R8-PYA, in the experiment with PUM1 PUF domain R4-RHS and in the experiment with PUM1 PUF domain R3-IYG were 2.27 log2 enrichment (interaction score), 2.87 log2 enrichment (interaction score) and 4.83 log2 enrichment (interaction score), respectively.

“GGCUAGAACUAGUGGAUCCCCCGGCGCCCGGCGGCUCGAGCCCGGGUAAGUGAAAAUAGUCUGCAUGCCGCCGGGCGCCAUGCCUGCAGGUCGACUCUAGAAAACAUG”: in the experiment with PUM1 PUF domain R6-TFC, the binding signal is 5.07 log2 enrichment (interaction score).

For “GGCUAGAACUAGUGGAUCCCCCGGCGCCCGGCGGCUCGAGCCCGGGUAAGUGUACAUAGUCUGCAUGCCGCCGGGCGCCAUGCCUGCAGGUCGACUCUAGAAAACAUG”, the binding signal in the experiment with PUM1 PUF domain R4-RHS was 2.12 log2 enrichment (interaction score).

Turning to “GGCUAGAACUAGUGGAUCCCCCGGCGCCCGGCGGCUCGAGCCCGGGUAAGUGUAAAUUGUCUGCAUGCCGCCGGGCGCCAUGCCUGCAGGUCGACUCUAGAAAACAUG”, in the experiment with PUM1 PUF domain R1-TIE, the binding signal was 4.28 log2 enrichment (interaction score).

Take “GGCUAGAACUAGUGGAUCCCCCGGCGCCCGGCGGCUCGAGCCCGGGUAAGUGUAACUAGUCUGCAUGCCGCCGGGCGCCAUGCCUGCAGGUCGACUCUAGAAAACAUG”: in the experiment with PUM1 PUF domain R3-IYG, the binding signal is 0.48 log2 enrichment (interaction score).

As to “GGCUAGAACUAGUGGAUCCCCCGGCGCCCGGCGGCUCGAGCCCGGGUAAGCGUAAAUAGUCUGCAUGCCGCCGGGCGCCAUGCCUGCAGGUCGACUCUAGAAAACAUG”, the binding signal with PUM1 PUF domain R8-FHR was 3.71 log2 enrichment (interaction score).
